Bioassay records from PubChem.
KCNH2 WT inh = KCNH2 (human, wildtype) channel inhibition; Q12809; U2OS, BacMam KCNH2, thallium flux FluxOr; stronger effect = lower value; activity change, % at 1.84 µM; hit rate 0.37% among 340,000;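 active = maximum activity change below -70%; inconclusive = maximum activity change between -70% and -50%; inactive = maximum activity change above -50%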
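U2OS cells transduced with wild-type KCNH2 virus are loaded with FluxOr dye for 45 min, and thallium flux is measured in kinetic reads before and after stimulation buffer. Rate constants are normalized to DMSO controls.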
CtBP-E1A inh = inhibitors of CtBP/E1A interaction; AlphaScreen GST-E1A/His-CtBP binding, 1536-well; stronger effect = lower value; activity change, % (no concentration beside the values); hit rate 0.49% among 340,000
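Protein mix (5X: 125 nM each GST-E1A, His-CtBP) was incubated with pinned compound 2 h at 37 deg C in dark, in 50 mM Tris pH 8.0 buffer with 300 mM NaCl. Glutathione donor and nickel acceptor beads followed; AlphaScreen signal read after 1 h.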
Six1-Eya2 inh = inhibitors of human Six1/Eya2 interaction. Q15475+O00167. AlphaScreen GST-Six1/His-Eya2 binding, biochemical; stronger effect = lower value. activity change, % (concentration not given with the values). hit rate 0.56% among 360,000. AID 651725
Target sequence (O00167 whole entry, looked up): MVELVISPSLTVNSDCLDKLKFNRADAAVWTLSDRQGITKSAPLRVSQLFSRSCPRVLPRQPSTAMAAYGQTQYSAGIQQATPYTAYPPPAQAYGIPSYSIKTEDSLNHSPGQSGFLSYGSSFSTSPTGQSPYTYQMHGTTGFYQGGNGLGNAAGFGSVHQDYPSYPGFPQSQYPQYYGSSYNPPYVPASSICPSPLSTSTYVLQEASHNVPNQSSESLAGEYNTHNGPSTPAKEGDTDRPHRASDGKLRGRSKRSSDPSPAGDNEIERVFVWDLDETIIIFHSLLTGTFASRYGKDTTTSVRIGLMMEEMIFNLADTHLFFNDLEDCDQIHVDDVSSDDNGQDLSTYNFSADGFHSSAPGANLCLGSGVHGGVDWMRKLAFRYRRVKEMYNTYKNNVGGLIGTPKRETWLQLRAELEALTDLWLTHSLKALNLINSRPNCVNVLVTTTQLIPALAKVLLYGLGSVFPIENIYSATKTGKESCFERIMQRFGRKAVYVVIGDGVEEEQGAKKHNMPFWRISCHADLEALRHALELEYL
Target sequence (Q15475 whole entry, looked up): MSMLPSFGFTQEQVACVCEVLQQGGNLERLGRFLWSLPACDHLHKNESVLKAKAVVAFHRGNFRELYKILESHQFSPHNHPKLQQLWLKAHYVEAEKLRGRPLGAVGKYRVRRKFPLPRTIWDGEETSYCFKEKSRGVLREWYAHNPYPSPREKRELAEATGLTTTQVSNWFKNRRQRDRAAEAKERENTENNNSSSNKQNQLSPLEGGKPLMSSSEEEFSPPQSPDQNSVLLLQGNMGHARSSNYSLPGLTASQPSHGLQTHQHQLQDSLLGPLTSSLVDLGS
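AlphaScreen luminescence read after one hour at 37 °C in darkness. Pin-transferred compounds met GST-Six1 and His-Eya2 protein (5X stock 250 nM/500 nM) plus glutathione donor and Ni-chelate acceptor beads (5X, 50 ug/mL).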
JMJD2E inh = blocks human JMJD2E demethylase activity | JMJD2E catalytic domain, FDH-coupled NADH fluorescence (FDH is formaldehyde dehydrogenase) | Potency, µM (series often up to 57.1 µM), for inactives: top-dose activity change, negative = inhibition, actives largely listed as inhibitors | hit rate 1.6% among 230,000; active = well fitted inhibition curve with a large enough effect, not every such curve was filed as active; inconclusive = small, poorly fitted or top-dose-only effect, or another doubt; inactive = no such curve, though single readings can be large or run the other way;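 also: potency is read from the fitted curve at half-maximal effect; 0% = wells with enzyme and -100% = buffer wells without enzyme; nearly all actives have a fitted effect of over 50% in size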
KCNH2 3.1 block = KCNH2 3.1 (human) potassium channel inhibition; U2OS KCNH2 3.1, thallium flux FluxOr; stronger effect = lower value; activity change, % (tested at about 1.8 µM); hit rate 0.95% among 340,000; AID 720553;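 active = maximum activity change below -70%; inconclusive = maximum activity change from -70% to -50%; inactive = maximum activity change above -50%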;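 also: thallium influx rate constant from kinetic fluorescence after stimulation buffer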
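FluxOr-based Tl+ influx in U2OS cells transduced with KCNH2 3.1 virus; rate constants normalized to DMSO controls.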
Starred values were filed as active, the others as inactive; i = inactive; ? = inconclusive; · = no result shown. An excerpt weighted towards active compounds, which were near 2% of everything screened. Rule as the data show it, unless noted: active = activity change below about -65%; inconclusive = mostly about -30% to -63%; inactive = weaker than that. Unless noted, % is scaled to controls: 0 for no effect and ±100 for the full control effect.

SMILES | KCNH2 WT inh | CtBP-E1A inh | Six1-Eya2 inh | JMJD2E inh | KCNH2 3.1 block
COc1ccc(Cc2c(O)nc(SCC(C)C)[nH]c2=O)cc1 | 4 | -3 | -4 | · | -10
Cc1ncc(CO)c(/C=N/NC(=O)c2cc(O)c(O)c(O)c2)c1O | · | · | · | 13µM* | ·
COc1cc(CCCN2C(=S)NC[C@@H]2c2ccccc2)cc(OC)c1OC | 1 | -2 | -6 | 6% | -94*
COc1ccc(OCCN2CCN(C(=O)c3ccc(OC(F)F)c(OC)c3)CC2)cc1 | 26 | 3 | -10 | · | -76*
COc1ccc(S(=O)(=O)C(C#N)c2nc3ccccc3nc2N2CCCC(C)C2)cc1 (stereo unspecified) | 7 | -7 | 0 | ? | -7
COc1cccc(-c2cccc(NC(=O)C3CCN(CC4CCOC4)CC3)c2)c1 (stereo unspecified) | 20 | 2 | 4 | · | 3
CN1CCN(CC(=O)Nc2c(C(=O)c3ccccc3)oc3ccccc23)CC1 | -101* | -8 | -4 | · | -106*
O=C(c1ccc2c(c1)OCO2)C1CCCN(Cc2cn[nH]c2-c2cccc(F)c2)C1 (stereo unspecified) | -17 | -3 | -1 | -21% | 17
Cc1ccc(N2CCN(C(=O)Nc3cccc([N+](=O)[O-])c3)CC2C)cc1 (stereo unspecified) | -77* | 19 | -17 | 0% | -74*
O=C1c2ccccc2C(=O)N1CSc1nnc(Nc2ccccc2F)s1 | -20 | -1 | -1 | -3% | 6
CCOC(=O)c1cn(CC(=O)Nc2ccc(CC)cc2)nn1 | -208* | 5 | 22 | 3% | 2
O=C(NC1CC1)C1=C[C@H](c2ccccc2)C[C@H](OCc2ccc(CO)cc2)O1 | -11 | -9 | -5 | -4% | -181*
COc1ccc(CN2C(=O)c3cccnc3C2Nc2cc(Cl)c(OC)cc2OC)cc1 (stereo unspecified) | 25 | -16 | -19 | 16µM* | 0
O=C(Cc1nc2ccccc2[nH]1)c1ccc(Cl)cc1 | -13 | -8 | 2 | · | 0
CCOc1ccc(C(=O)Nc2cccc3cccnc23)cc1 | -5 | 0 | -4 | · | -6
COc1ccc(OC)c(NC(=O)c2cccc(N3C(=O)C4C5C=CC(C6CC56)C4C3=O)c2)c1 (stereo unspecified) | -167* | · | -6 | · | -39
Cn1ncc(Cl)c1C(=O)N/N=C/c1ccccn1 | 6 | -75* | -80* | -2% | -13
Cc1ccc(S(=O)(=O)N(C)Cc2cc3cc(C)ccc3[nH]c2=O)cc1 | -3 | 2 | 4 | · | -117*
CCC(Sc1nc2ccccc2[nH]1)C(=O)Nc1cc(C)on1 (stereo unspecified) | 1 | -3 | -1 | 2% | 8
CCCCn1cnc2c(SCc3ccc([N+](=O)[O-])cc3)nc(N)nc21 | 14 | 3 | 0 | · | -85*
O=C(Nc1ccc(-c2nc3ncccc3o2)cc1)c1ccc(Br)o1 | -1 | -3 | 0 | ? | -7
Cc1c(CC(=O)N[C@@H](C)C(=O)O)c(=O)oc2cc3occ(-c4ccccc4)c3cc12 | 1 | · | -69* | · | -6
CC(C)CCN(N=O)[C@@H](Cc1ccccc1)CN(N=O)[C@@H](Cc1ccccc1)CN(C)N=O | -16 | -6 | -1 | -23% | -113*
NC(=O)c1ccc(NC(=O)COC(=O)CCCOc2ccccc2)cc1 | -7 | 3 | 0 | · | 0
Cc1ccc(S(=O)(=O)Nc2ccccc2CNc2ccc(Br)cn2)cc1 | -7 | 2 | 2 | 4% | -7
SMILES | KCNH2 WT inh | CtBP-E1A inh | Six1-Eya2 inh | JMJD2E inh | KCNH2 3.1 block
COc1ccc2c(c1)CCc1c(C(=O)Nc3c(C)nn(Cc4ccccc4)c3C)noc1-2 | -6 | -1 | -2 | 1% | -71*
CN(Cc1ccccc1)S(=O)(=O)c1cccc2nsnc12 | · | -1 | -3 | 5% | 16
CSc1ccccc1-n1nnnc1SCC(=O)Nc1cc(C)ccc1C | -3 | -1 | -1 | 0% | -5
COc1ccc2[nH]c(C(=O)N/N=C/c3ccc(O)cc3O)cc2c1 | 0 | · | -80* | · | 2
CCc1ccc(NC(=O)C(CC)Sc2nc3cc4c(cc3c(=O)n2Cc2ccco2)OCO4)cc1 (stereo unspecified) | -13 | -5 | 2 | -5% | -48
O=C(NN1C(=O)c2ccccc2NC1c1cccnc1)c1ccc([N+](=O)[O-])cc1 (stereo unspecified) | 9 | -22 | -3 | 1% | 10
c1ccc(CN2CCc3[nH]c4ccccc4c3C2)cc1 | 19 | -4 | -7 | · | 0
CCCCn1c(N)c(N(CC)C(=O)CCNC(=O)c2ccc(Cl)cc2)c(=O)[nH]c1=O | -2 | -8 | -5 | · | 3
Cn1c(=O)c2sccc2n(Cc2ccccc2)c1=O | -1 | 8 | -1 | · | -73*
CSc1cccc(NC(=O)c2cc(S(=O)(=O)N3CCCCC3)c[nH]2)c1 | -3 | 3 | -5 | · | -8
Cc1ccc(S(=O)(=O)N2CCc3ccccc3C2CC(=O)O)cc1 (stereo unspecified) | -9 | -1 | 18 | 2% | -26
O=C(CSc1ccc(-c2ccccn2)nn1)c1ccc([N+](=O)[O-])cc1 | 1 | -83* | -67* | -26% | -4
O=C(NCc1ccccc1)C(c1ccccc1)N(Cc1cccs1)C(=O)c1cnccn1 (stereo unspecified) | 4 | 0 | 2 | 1% | -1
Cn1nc(-c2ccccc2)c(C(=O)Nc2ccc(Cl)cc2)c1Cl | -11 | 3 | 7 | 2% | -4
CCn1c(O)c(/C=C/C=C/C=Nc2ccccc2)sc1=S | -226* | -14 | 5 | 4% | -184*
O=C(CNC(=S)N(Cc1ccccc1)Cc1cccnc1)NCc1ccccc1 | 8 | 1 | 9 | -6% | -6
COCCNCc1ccc(Cl)cc1Cl | 1 | -10 | -1 | -1% | 2
COc1cc(/C=N/Nc2ccc3ccccc3c2)ccc1OC(=O)c1ccco1 | -1 | -4 | -11 | 20µM* | 2
O=C(/C=C/c1ccc([N+](=O)[O-])cc1)OCC(=O)N1CCCC1 | 6 | -68* | 1 | · | 0
CCOC(=O)C1(CCc2ccccc2)CCN(Cc2cc(OC)c(OC)cc2OC)CC1 | -11 | -30 | ? | · | -99*
O=S(=O)(Nc1cccc(-c2cn3cccnc3n2)c1)c1ccc(F)cc1 | 10 | -1 | -67* | ? | -11
O=C(COc1ccc(/C=N/NS(=O)(=O)c2ccccc2)cc1)N1CCOCC1 | 3 | -8 | -8 | -3% | 10
O=C(Nc1ccn(CCCN2CCN(Cc3cccc4ccccc34)CC2)c(=O)n1)OCc1ccccc1 | -1 | -15 | -13 | · | ?
Cc1cc[n+](-c2[nH]c(=O)sc2/C=N/N=C(\[O-])c2ccccc2)cc1C | 3 | -6 | -6 | -22% | -15
CC1CCC(C(C)C)C(OC(=O)Cn2c(-c3ccc(Cl)cc3)[n+](C)c3ccccc32)C1 (stereo unspecified) | -9 | -1 | -2 | -21% | -9
O=c1c2ccccc2nc(N/N=C/c2c(O)ccc3ccccc23)n1O | 4 | -94* | -90* | 11µM* | -15
CCc1ccc(OC(=O)c2ccn(CC)n2)cc1 | 3 | -1 | 11 | 10% | 7
c1ccc(N=Nc2ccc3cccccc2-3)cc1 | -10 | -90* | -98* | · | -9
